# Cruzain noTriton = blocks cruzain activity in detergent-free assay | purified cruzain, Z-FR-AMC fluorescence, no detergent | Potency, µM, hits mostly inhibitors | 200,000 tested, 2.3% active | AID 1476; further: nearly all actives have a fitted effect of over 40% in size
# Target sequence (P25779 123-467 limits assumed): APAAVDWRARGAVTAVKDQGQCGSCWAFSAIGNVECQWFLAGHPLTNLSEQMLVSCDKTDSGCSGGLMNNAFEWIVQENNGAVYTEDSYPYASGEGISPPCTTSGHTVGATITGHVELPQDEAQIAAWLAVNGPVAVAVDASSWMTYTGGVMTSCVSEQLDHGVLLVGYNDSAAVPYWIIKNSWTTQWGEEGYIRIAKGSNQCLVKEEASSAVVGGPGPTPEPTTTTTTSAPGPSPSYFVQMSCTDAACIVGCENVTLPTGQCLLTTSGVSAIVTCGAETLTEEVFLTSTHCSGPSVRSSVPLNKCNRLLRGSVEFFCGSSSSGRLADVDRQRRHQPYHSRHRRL
#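 Purified cruzain at 1.5 nM, pre-incubated 15 min with compound at room temperature in 100 mM sodium acetate pH 5.5, 5 mM DTT, 0.00005% Triton X-100. Reaction started with 2 uM Z-FR-AMC; AMC fluorescence increase over 60 s gives rate.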
# Cruzain inh Det = cruzain (T. cruzi) inhibition with detergent; P25779; purified cruzain, Z-FR-AMC fluorescence, 0.01% Triton; Potency, µM, usual class: inhibitors; 200,000 tested, 0.43% active; further: nearly all actives have a fitted effect of over 40% in size
#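 Sodium acetate buffer (100 mM, pH 5.5) containing 5 mM DTT and 0.01% Triton X-100 hosted 1.5 nM cruzain and test compound for 15 min at room temperature. Cleavage of 2 uM Z-FR-AMC was then tracked by fluorescence.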
# Numbers stand for hits; – = inactive; ? = inconclusive. In the library only some 2.5% were active in any assay of this set; here they are far more common. The call rests on the fitted dose curve; in most records, active means well fitted curve in the direction sought with a large enough effect; inconclusive means small, poorly fitted or top-dose-only effect, or another doubt; inactive means no such curve, though single readings can be large; an effect the other way counts as inactive or inconclusive.
SMILES,Cruzain noTriton,Cruzain inh Det
COc1cccc(/C=c2\s/c(=C/C(=O)c3ccc(C)cc3)[nH]c2=O)c1OC,–,–
CCOC(=O)c1sc(NC(=O)c2cc(-c3ccc(C)cc3)nc3ccccc23)c(C#N)c1C,10µM,–
Cc1nn(-c2ccccc2)c(N2CCCC2)c1/C=N/NC(=O)c1cc(-c2cccnc2)nc2ccccc12,–,–
COc1ccc(NC(=O)C(=O)N/N=C/c2cc(C)n(-c3cccc(Cl)c3Cl)c2C)c(OC)c1,12.6µM,–
CC(=O)c1sc(N/N=C\c2ccc(Br)cc2)nc1C,?,–
CCOc1cccc2cc(C(=O)N3CCc4ccccc43)c(=O)oc12,15.8µM,–
Cc1ccc2c(Cl)c(C(=O)Nc3ccc4c(c3)OCO4)sc2c1,20µM,–
CN1Cc2c(N3CCOCC3)nc(SCc3ccccc3)c(C#N)c2CC1(C)C,–,–
O=C1N=C(N2CCN(c3ccccc3)CC2)S/C1=C/c1cccs1,–,–
COCCn1c(-c2cc(OC)c(OC)c(OC)c2)nc2nc3ccccc3nc21,–,–
CCN1c2ccccc2-c2nc(SCC(=O)Nc3cccc(C)c3C)ncc2S1(=O)=O,–,–
O=S(=O)(c1ccc(NC(=S)NCCC(c2ccccc2)c2ccccc2)cc1)N1CCOCC1,25.1µM,–
CCCCNC(=O)C(CC)Sc1nnc(-c2ccc(OC)c(OC)c2)c(-c2ccc(OC)c(OC)c2)n1 (configuration not stated),?,–
COc1ccc(S(=O)(=O)c2c(Nc3c(C)cccc3C)sc(C(=O)c3ccc4c(c3)OCO4)c2N)cc1,7.9µM,–
COc1ccc(CC(=O)Nc2nnc(-c3cccc([N+](=O)[O-])c3)s2)cc1,?,–
O=C(NCCc1nc2ccccc2[nH]1)c1ccc(Cl)c([N+](=O)[O-])c1,2µM,1.3µM
CC(C)CC(NC(=O)C1CCCN1C(=O)OC(C)(C)C)C(=O)NCC(N)=O (configuration not stated),–,–
Cc1nc(NC(=O)/C=C/c2ccccc2)sc1C(=O)Nc1ccc(Cl)cc1,–,–
CC(=O)N1CCCc2cc(S(=O)(=O)N(Cc3ccccc3)C(C)C)ccc21,?,–
O=[N+]([O-])c1cc(S(=O)(=O)N2CCCC2)ccc1N/N=C/c1cccnc1,–,–
Cc1ccc(C(C)C)c2oc(=O)cc(-c3ccc(-c4ccc(C(F)(F)F)cc4)cc3)c12,?,–
CN(CCOc1ccc(-c2ccn(S(=O)(=O)c3c(Cl)cccc3Cl)n2)cc1)c1ccccn1,?,–
O=C(COc1ccccc1Cl)Nc1ccc(OCc2cc(=O)n3ccsc3n2)cc1,–,–
O=C(/C=C\c1ccc2c(c1)OCO2)NC1CC(=O)N(c2ccc(F)cc2)C1 (configuration not stated),–,–
CC(=C/c1ccccc1)/C=N/Nc1nc(N2CCCCC2)nc(N2CCCCC2)n1,–,–
SMILES,Cruzain noTriton,Cruzain inh Det
NC(=O)c1cn(-c2ccccc2)nc1-c1cc2ccccc2oc1=O,–,–
C=C(C)Cn1c(SCC)nc2ccccc2c1=O,–,–
COc1c(CO)cc(CO)cc(CO)c1=O,–,–
O=[N+]([O-])c1ccc(N2CCN(c3nc(-c4ccc(Cl)cc4)cs3)CC2)cc1,12.6µM,–
CNc1oc(-c2ccccc2Cl)nc1P(=O)(c1ccccc1)c1ccccc1,?,–
O=C(O)CSC1=NCCN1,–,–
CC(C)(Oc1ccc(-c2cccc3ccccc23)cc1)C(=O)O,–,–
CCCCNC(=O)c1cc2c(=O)n3cccc(C)c3nc2n(Cc2ccncc2)c1=N,?,22µM
O=C(COC(=O)CNC(=O)C1CCCCC1)Nc1ccc(Cl)cn1,6.3µM,6.3µM
Cc1ccc(S(=O)(=O)Nc2ccc(S(=O)(=O)N3CCCC3)cc2)cc1,–,–
Cc1cc(Cl)ccc1NC(=O)CN1C(=O)CSc2ccc(S(=O)(=O)N(C)C)cc21,–,–
COc1cc(/C=C(\C#N)c2nc3ccccc3[nH]2)cc(Br)c1OCc1ccc(F)cc1,25.1µM,–
COc1ccc(CNC(=O)CN2C(=O)CCn3nc(-c4cn(C)c5ccccc45)cc32)cc1,?,–
CCOc1ccc2nc(NC(=O)c3cc(=O)c4cc(C)cc(C)c4o3)sc2c1,–,–
Nc1ccc2nc(-c3cc(Cl)c(N)c(Cl)c3)[nH]c2c1,15.8µM,?
COc1ccc(/C=c2\sc3nc(-c4ccccc4)c(-c4ccccc4)n3c2=O)cc1OC,?,–
CCCOc1ccc(NC(=O)CC2C(=O)N(c3ccccc3)C(=O)N2CCC(C)C)cc1 (configuration not stated),–,–
c1ccc(Nc2nc3ccccc3[nH]2)nc1,10µM,25.1µM
Cc1cc(Cl)ccc1OCC(=O)N[C@@H](Cc1ccccc1)c1nc2ccccc2[nH]1,–,–
Cc1ccc(CNS(=O)(=O)c2cc(C(=O)Nc3cccc(C(F)(F)F)c3)ccc2F)cc1,–,–
CCOC(=O)c1ccccc1NC(=O)CSc1ccc(-c2cccs2)nn1,–,–
CC(C)C[C@H](NC(=O)C1OC1C(=O)O)C(=O)NCCCCN=C(N)N (some centres not stated),0.04µM,0.079µM
CCOC(=O)c1ccc(NC(=O)CC2C(=O)N(c3cccc(OC)c3)C(=O)N2Cc2ccc(OC)cc2)cc1 (configuration not stated),?,–
COC(=O)c1cc(NC(=O)c2cc3sccc3n2Cc2ccc(Cl)cc2)cc(C(=O)OC)c1,7.9µM,–
COc1cc(-c2ccc(NC(=O)c3ccc(C)cc3)c(OC)c2)ccc1NC(=O)c1ccc(C)cc1,–,–
SMILES,Cruzain noTriton,Cruzain inh Det
COC(=O)c1sccc1S(=O)(=O)N(CC(=O)Nc1cc(F)ccc1F)c1ccc(C)c(C)c1,?,–
CN(C)c1ccc(Nc2nc3ccccc3n3nnnc23)cc1,16µM,–
C=CCn1c(SCC(=O)Nc2ccccc2OC)nnc1-c1ccco1,–,–
Cc1ccc(S(=O)(=O)Nc2ccc3c(c2)c(C(=O)OC(C)C)c(C)n3S(=O)(=O)c2ccc(C)cc2)cc1,5.01µM,–
CC(C)C(=O)Nc1nnc2n1CCS2,–,–
COc1ccc(-c2nc3c(C#N)c[nH]n3c2NC2CCCC2)cc1,–,–
Oc1c(C(c2cccc(Cl)c2)N2CCOCC2)sc2nc(-c3ccco3)nn12 (configuration not stated),–,–
Cc1ccc(-c2nc3sc(CCNC(=O)c4ccco4)c(C)n3n2)cc1,–,–
COc1ccc(Nc2ccc3cc(S(=O)(=O)N4CCCC4)ccc3n2)cc1Cl,25µM,–
COc1cc(NS(=O)(=O)c2ccc(Nc3nc(-c4cccc([N+](=O)[O-])c4)cs3)cc2)nc(OC)n1,32µM,–
COc1cccc(CN2c3ccccc3-c3nc(SCC(=O)Nc4cccc(C)c4)ncc3S2(=O)=O)c1,?,–
COc1ccc(-c2cc(C(=O)Nc3ccc(C)cc3)no2)cc1,20µM,–
CN(C)c1cccc2c(C=C(C#N)C#N)ccc(N(C)C)c12,20µM,20µM
CC(=O)N1CCN(c2nc(-c3ccco3)c3c(c2C#N)CC(C)(C)SC3)CC1,?,–
CCN(CC)c1ccc(C(=O)N2CCc3c([nH]c4ccccc34)C2c2ccc(F)cc2)cc1 (configuration not stated),16µM,–
CS(=O)(=O)c1ccc2nc(NC(=O)Nc3cccc(Cl)c3)sc2c1,?,–
CCc1ccccc1Nc1nn2c(=O)c3ccc(C(=O)NCCC4=CCCCC4)cc3nc2s1,25µM,–
O=C1CN(C(=O)Cc2ccc(F)cc2)C(c2ccccc2)c2cc(Br)ccc2N1 (configuration not stated),–,–
COc1cccc(CNC(=O)C2CCN(C(=O)N3CCOc4ccc(Cl)cc43)CC2)c1OC,?,–
